This note sets out measurements from PubChem BioAssay (EPA / NIEHS).

The structures appear in SMILES notation. Several values for one entry are separate records, joined by “and”; a condition that tells them apart may be missing. Equal values may be shown once. Activity calls are given as the source filed them. The calls were made as follows: active = hit-call score of the fitted dose curve at least 0.9, where 1 is the maximum; inactive = score below 0.9.

Read-out in assay [1]: Transforming growth factor beta 1 (TGFb1), TGFB1 (gene 7040)
In words: BSK_KF3CT_TGFb1: BioMAP Diversity Plus: KF3CT Assay for Transforming growth factor beta 1 (TGFb1) Biomarker Activity (AID 2283072). Particulars: primary human keratinocytes with fibroblasts; actives raise or lower the signal. In short, it runs like this: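 ELISA quantifies TGF-b1 at 24 h post-dose in a primary human skin co-culture of keratinocytes and fibroblasts, with gain or loss judged against DMSO. Parallel SRB total-protein staining flags overt cytotoxicity.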

Read-out in assay [2]: C-C motif chemokine 2 (Homo sapiens) (UniProt P13500)
In words: BSK_KF3CT_MCP1: BioMAP Diversity Plus: KF3CT Assay for Monocyte Chemoattractant Protein 1 (MCP1/CCL2) Biomarker Activity (AID 2283073). Particulars: primary human keratinocytes with fibroblasts; actives raise or lower the signal. An outline of the steps:
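Human keratinocyte–foreskin fibroblast co-culture; MCP-1 measured by ELISA 24 h after dosing. Bidirectional fit vs DMSO; cytotoxicity tracked by SRB total protein in parallel cultures.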

Read-out in assay [3]: Matrix Metallopeptidase 9 (MMP9), MMP9 (gene 4318)
In words: BSK_KF3CT_MMP9: BioMAP Diversity Plus: KF3CT Assay for Matrix Metallopeptidase 9 (MMP9) Biomarker Activity (AID 2283074).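 Also: MMP9 protein level quantified by ELISA in the co-culture.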 Particulars: primary human keratinocytes with fibroblasts; actives raise or lower the signal. An outline of the steps: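 Values come from bidirectional fitting relative to DMSO of MMP-9 levels, which were measured by ELISA. Measurements were taken 24 h after chemical dosing of a keratinocyte and foreskin fibroblast co-culture.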

Read-out in assay [4]: urokinase plasminogen activator (uPA), PLAU (gene 5328)
In words: BSK_KF3CT_uPA: BioMAP Diversity Plus: KF3CT Assay for urokinase plasminogen activator (uPA) Biomarker Activity (AID 2283075). Particulars: primary human keratinocytes with fibroblasts; actives raise or lower the signal. In short, it runs like this:
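Values derive from bidirectional fitting against DMSO controls. Keratinocyte/foreskin fibroblast co-cultures received chemical; 24 h later uPA was detected by ELISA, with SRB total-protein staining in parallel wells for overt cytotoxicity.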

Read-out in assay [5]: CD40, CD40 (gene 958)
The assay is described as follows: BSK_LPS_CD40: BioMAP Diversity Plus: LPS Assay for CD40 Biomarker Activity (AID 2283076). Particulars: primary human HUVEC with PBMC; actives raise or lower the signal. An outline of the steps: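 HUVEC plus PBMC co-culture stimulated with LPS; CD40 quantified by ELISA 24 h after compound dosing. Fitting was bidirectional relative to DMSO. SRB staining of parallel cultures flagged overt cytotoxicity.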

Read-out in assay [6]: E-selectin (Homo sapiens) (UniProt P16581)
The assay is described as follows: BSK_LPS_Eselectin: BioMAP Diversity Plus: LPS Assay for Eselectin Biomarker Activity (AID 2283077). Particulars: primary human HUVEC with PBMC; actives raise or lower the signal. In short, it runs like this:
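Human umbilical vein endothelial cells co-cultured with PBMC under LPS stimulation; cell-surface E-selectin measured by ELISA 24 h after dosing. Change in either direction versus DMSO, with SRB total-protein staining in parallel cultures for cytotoxicity.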

Read-out in assay [7]: Interleukin-8 (IL8), CXCL8 (gene 3576)
In words: BSK_LPS_IL8: BioMAP Diversity Plus: LPS Assay for Interleukin-8 (IL8) Biomarker Activity (AID 2283078). Particulars: primary human HUVEC with PBMC; actives raise or lower the signal. In short, it runs like this:
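Human umbilical vein endothelial cells co-cultured with PBMC, LPS-stimulated, exposed to compound for 24 h. IL-8 quantified by ELISA; fitted in both directions against DMSO, with SRB total-protein staining of parallel cultures for cytotoxicity.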

Assay [8] in a line: BSK_LPS_SRB: Viability Assessment in the BioMAP Diversity Plus: LPS Assay (AID 2283079).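 Also: total protein by sulforhodamine B absorbance as a cytotoxicity measure; measured one day after compound addition; fitted in both directions against DMSO so loss or gain of signal counts.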 Particulars: primary human HUVEC with PBMC. An outline of the steps: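 Co-culture of human umbilical vein endothelial cells and PBMC, read 24 h after dosing. Total protein by 0.1% SRB staining after 10% TCA fixation, absorbance at 560 nm; bidirectional fit against DMSO.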
Read-out in assay [9]: Interleukin-1 alpha (IL1a), IL1A (gene 3552)
In words: BSK_LPS_IL1a: BioMAP Diversity Plus: LPS Assay for Interleukin-1 alpha (IL1a) Biomarker Activity (AID 2283080). Particulars: primary human HUVEC with PBMC; actives raise or lower the signal. An outline of the steps: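 Human umbilical vein endothelial cells co-cultured with PBMC and stimulated with LPS; IL-1a measured by ELISA 24 h after dosing. Bidirectional fitting against DMSO; cytotoxicity checked by SRB staining in parallel cultures.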

Read-out in assay [10]: Monocyte Chemoattractant Protein-1 (MCP1), CCL2 (gene 6347)
The assay is described as follows: BSK_LPS_MCP1: BioMAP Diversity Plus: LPS Assay for Monocyte Chemoattractant Protein-1 (MCP1) Biomarker Activity (AID 2283081).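 Also: secreted MCP-1 protein quantified by ELISA in culture supernatant.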 Particulars: primary human HUVEC with PBMC; actives raise or lower the signal. An outline of the steps:
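Human umbilical vein endothelial cells co-cultured with PBMC, LPS-stimulated; secreted MCP-1 measured by ELISA 24 h after compound addition. Bidirectional curve fitting against DMSO baseline; SRB total-protein staining in parallel cultures for cytotoxicity.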

A short description of assay [11]: BSK_LPS_PGE2: BioMAP Diversity Plus: LPS Assay for Prostaglandin E2 (PGE2) Biomarker Activity (AID 2283082).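 As to AC50: secreted prostaglandin E2 measured by ELISA in LPS-stimulated co-culture.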 Particulars: primary human HUVEC with PBMC; actives raise or lower the signal. An outline of the steps:
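PGE2 release measured by ELISA in an LPS-activated co-culture of human umbilical vein endothelial cells and peripheral blood mononuclear cells, read at 24 h post-dosing. DMSO served as baseline for bidirectional curve fitting.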

Read-out in assay [12]: Macrophage colony-stimulating factor (MCSF), CSF1 (gene 1435)
In words: BSK_LPS_MCSF: BioMAP Diversity Plus: LPS Assay for Macrophage colony-stimulating factor (MCSF) Biomarker Activity (AID 2283083). Particulars: primary human HUVEC with PBMC; actives raise or lower the signal. An outline of the steps:
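HUVEC–PBMC co-culture, M-CSF measured by ELISA 24 h after chemical dosing. Fitted in both directions relative to DMSO as negative control; overt cytotoxicity assessed by SRB total-protein staining in parallel cultures.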

Read-out in assay [13]: Tissue Factor, F3 (gene 2152)
The assay is described as follows: BSK_LPS_TissueFactor: BioMAP Diversity Plus: LPS Assay for Tissue Factor Biomarker Activity (AID 2283084). Particulars: primary human HUVEC with PBMC; actives raise or lower the signal. In short, it runs like this: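 Human umbilical vein endothelial cells co-cultured with PBMC were dosed with compound. Cell-surface CD142 was measured by ELISA 24 h later. Activity was fitted bidirectionally against DMSO, with SRB total-protein staining in parallel cultures for cytotoxicity.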

Read-out in assay [14]: Tumor necrosis factor (Homo sapiens) (UniProt P01375)
The assay is described as follows: BSK_LPS_TNFa: BioMAP Diversity Plus: LPS Assay for Tumour Necrosis Factor alpha (TNFa) Biomarker Activity (AID 2283085).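 As to AC50: TNFa protein level quantified by ELISA in the co-culture.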 Particulars: primary human HUVEC with PBMC; actives raise or lower the signal. In short, it runs like this: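 TNFa was quantified by ELISA in LPS-activated co-cultures of human endothelial cells and PBMC, 24 h post-dosing. Both increases and decreases versus DMSO were fitted.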

Read-out in assay [15]: Vascular cell adhesion molecule 1 (VCAM1), VCAM1 (gene 7412)
The assay is described as follows: BSK_LPS_VCAM1: BioMAP Diversity Plus: LPS Assay for Vascular cell adhesion molecule 1 (VCAM1) Biomarker Activity (AID 2283086). Particulars: primary human HUVEC with PBMC; actives raise or lower the signal. In short, it runs like this: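 VCAM-1 quantified by ELISA in an LPS-activated co-culture of human endothelial cells and peripheral blood mononuclear cells, read 24 h post-treatment. Fitted in both directions versus DMSO; parallel SRB staining flags overt cytotoxicity.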

Read-out in assay [16]: CD38, CD38 (gene 952)
In words: BSK_SAg_CD38: BioMAP Diversity Plus: SAg Assay for CD38 Biomarker Activity (AID 2283087). Particulars: primary human HUVEC with PBMC; actives raise or lower the signal. In short, it runs like this:
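CD38 quantified by ELISA (fluorescence) in a superantigen-activated endothelial cell–PBMC co-culture at 24 h post-dose. Activity fitted in both directions relative to DMSO; parallel SRB and Alamar Blue cytotoxicity read-outs.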

Read-out in assay [17]: CD40, CD40 (gene 958)
In words: BSK_SAg_CD40: BioMAP Diversity Plus: SAg Assay for CD40 Biomarker Activity (AID 2283088). Particulars: primary human HUVEC with PBMC; actives raise or lower the signal. In short, it runs like this:
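HUVEC plus PBMC co-culture, superantigen-activated, with CD40 read by ELISA 24 h after dosing. Curves fitted in both directions against DMSO. Overt cytotoxicity checked by parallel SRB total-protein staining.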

Read-out in assay [18]: CD69, CD69 (gene 969)
In words: BSK_SAg_CD69: BioMAP Diversity Plus: SAg Assay for CD69 Biomarker Activity (AID 2283089).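 Also: cell surface CD69 protein quantified by ELISA with fluorescence detection.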 Particulars: primary human HUVEC with PBMC; actives raise or lower the signal. An outline of the steps:
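Endothelial/PBMC co-culture; chemical added; 24 h incubation; CD69 ELISA with fluorescence detection; bidirectional fit vs DMSO.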

Read-out in assay [19]: Monocyte Chemoattractant Protein-1 (MCP1), CCL2 (gene 6347)
In words: BSK_SAg_MCP1: BioMAP Diversity Plus: SAg Assay for Monocyte Chemoattractant Protein-1 (MCP1) Biomarker Activity (AID 2283090). Particulars: primary human HUVEC with PBMC; actives raise or lower the signal. An outline of the steps:
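Values derive from bidirectional fitting of ELISA-measured MCP1 against DMSO controls. Readings were taken 24 h after dosing human vascular endothelial cells co-cultured with peripheral blood mononuclear cells under superantigen stimulation.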

Read-out in assay [20]: TIMP metallopeptidase inhibitor 2 (TIMP2), TIMP2 (gene 7077)
The assay is described as follows: BSK_KF3CT_TIMP2: BioMAP Diversity Plus: KF3CT Assay for TIMP metallopeptidase inhibitor 2 (TIMP2) Biomarker Activity (AID 2283071). Particulars: primary human keratinocytes with fibroblasts; actives raise or lower the signal. In short, it runs like this: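 TIMP-2 measured by ELISA at 24 h in human keratinocyte/fibroblast primary co-cultures exposed to chemicals. Both increases and decreases were fitted against DMSO. Parallel cultures were stained with SRB for total protein as an overt-cytotoxicity check.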

Sequence of Tumor necrosis factor (Homo sapiens) (P01375 whole entry, looked up): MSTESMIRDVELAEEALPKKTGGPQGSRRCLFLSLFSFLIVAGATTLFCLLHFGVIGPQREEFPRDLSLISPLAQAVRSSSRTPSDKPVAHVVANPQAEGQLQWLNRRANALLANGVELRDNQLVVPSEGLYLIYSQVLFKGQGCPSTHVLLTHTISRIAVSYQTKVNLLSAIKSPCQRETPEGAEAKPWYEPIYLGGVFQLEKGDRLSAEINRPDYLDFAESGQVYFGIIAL
Sequence of E-selectin (Homo sapiens) (P16581 whole entry, looked up): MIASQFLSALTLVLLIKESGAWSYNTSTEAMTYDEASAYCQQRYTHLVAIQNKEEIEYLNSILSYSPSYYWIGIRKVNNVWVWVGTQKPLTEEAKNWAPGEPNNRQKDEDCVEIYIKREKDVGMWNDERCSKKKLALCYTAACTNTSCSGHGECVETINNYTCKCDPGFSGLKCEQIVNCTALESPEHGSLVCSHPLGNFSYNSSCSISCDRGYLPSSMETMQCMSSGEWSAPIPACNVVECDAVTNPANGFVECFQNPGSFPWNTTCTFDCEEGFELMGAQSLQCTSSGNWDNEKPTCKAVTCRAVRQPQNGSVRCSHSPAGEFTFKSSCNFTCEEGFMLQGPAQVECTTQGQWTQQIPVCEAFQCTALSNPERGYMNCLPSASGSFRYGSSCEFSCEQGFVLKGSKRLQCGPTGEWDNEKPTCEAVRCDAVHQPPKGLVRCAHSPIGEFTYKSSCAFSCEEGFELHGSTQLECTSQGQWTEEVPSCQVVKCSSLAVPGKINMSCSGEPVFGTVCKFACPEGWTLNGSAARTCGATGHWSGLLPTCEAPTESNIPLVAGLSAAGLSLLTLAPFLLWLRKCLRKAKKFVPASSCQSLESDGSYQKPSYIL

By AC50 is commonly meant the concentration at which the activity in the assay is half-maximal. For the compound `Oc1cc(Cl)ccc1Oc1ccc(Cl)cc1Cl`, the AC50 in assay [1] was 18.5 µM (active) [middle of 4 runs]; in [2], 36.6 µM (active) [middle of 4 runs]; in assay [3], 15.2 µM (active) [middle of 4 runs]; in [4] it was 31 µM (active) [middle of 4 runs]; in assay [5], 12.3 µM (active) and 9.21 µM (active) and 12.1 µM (active); in assay [6], 15.6 µM (active) [middle of 4 runs]. Further, the AC50 in assay [7] is 27.6 µM (active) [middle of 4 runs]; in assay [8] it was 17.1 µM (active) and 19.7 µM (active) and 18.7 µM (active); in assay [9], 14.3 µM (active) and 14.6 µM (active) and 29 µM (active); in assay [10], 19.9 µM (active) [middle of 4 runs]; in [11], 6.07 µM (active) [middle of 4 runs]; in assay [12], 18.7 µM (active) [middle of 4 runs]. Besides, the AC50 was 28.1 µM (active) and 14.7 µM (active) and 30.3 µM (active) in [13]; 31.2 µM (active) [middle of 4 runs] in assay [14]; 25.8 µM (active) [middle of 4 runs] in [15]; 12.4 µM (active) [middle of 4 runs] in [16]; 12.9 µM (active) [middle of 4 runs] in assay [17]; 13.5 µM (active) and 14.7 µM (active) and 14.4 µM (active) in assay [18]. In addition, the AC50 in assay [19] is 12.5 µM (active) [middle of 4 runs].
As for `C[C@H]1[C@H](c2ccc(Cl)cc2)SC(=O)N1C(=O)NC1CCCCC1`, the outcome in assay [20], in assay [1], in assay [2], in [4], in assay [5] and in [6] was inactive. The outcome in [7], in assay [11], in assay [13] and in assay [14] was inactive. Besides, the AC50 in assay [3] is 9.22 µM (active); in assay [8] it was 10.9 µM (active); in [9], 26.4 µM (active); in assay [10] it was 20.1 µM (active); in [12] it was 14.6 µM (active); in assay [15], 12.5 µM (active). The concentration at half-maximal activity (AC50) in assay [16] is 16 µM (active); in assay [17], 15.4 µM (active); in assay [18], 13.5 µM (active); in assay [19] it was 27 µM (active).
